High-throughput results from PubChem.
TRb SRC2 PPI: disrupts binding of human TR beta to SRC2; hit rate 0.065% among 280,000; P10828; TRbeta-SRC2 peptide binding, fluorescence polarization; receptor liganded with 1 µM T3; Potency, µM (series often up to 106 µM), for inactives: at the highest dose activity change, negative = inhibition, usual class: inhibitors; AID 1469; active = well fitted inhibition curve with a large enough effect; inconclusive = small, poorly fitted or top-dose-only effect, or effect the other way;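 note: plate controls were bound peptide for no effect and peptide without receptor for full effect; nearly all actives have a fitted effect of over 50% in size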
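Assay buffer: 20 mM Tris-HCl, 100 mM NaCl, 10% glycerol, 1 mM EDTA, 0.01% NP-40, 1 mM DTT, 1 uM T3, 5% DMSO; TRb LBD 0.6 uM, Texas Red SRC2 20 nM; FP after 5 hr.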
ERG Ets-DNA blk: blocks human ERG Ets domain binding to DNA; fluorescence polarization, His-ERG Ets domain / labelled DNA; Potency, µM (doses to about 76.9 µM), for the others: at the top dose FP activity, negative = inhibition, hits mostly inhibitors; hit rate 0.028% among 370,000; active = well fitted inhibition curve with a large enough effect in the polarisation, with a control signal flat; inconclusive = small, poorly fitted or top-dose-only effect, or effect the other way, or a change in a side signal; inactive = no such curve, though single readings can be large or run the other way; the % refers to the polarisation;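 note: polarization taken with two DNA probes labelled with fluorescein and Texas red; % of control where 0% means no effect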
Target sequence (P11308 whole entry, looked up, the tested form may be a part): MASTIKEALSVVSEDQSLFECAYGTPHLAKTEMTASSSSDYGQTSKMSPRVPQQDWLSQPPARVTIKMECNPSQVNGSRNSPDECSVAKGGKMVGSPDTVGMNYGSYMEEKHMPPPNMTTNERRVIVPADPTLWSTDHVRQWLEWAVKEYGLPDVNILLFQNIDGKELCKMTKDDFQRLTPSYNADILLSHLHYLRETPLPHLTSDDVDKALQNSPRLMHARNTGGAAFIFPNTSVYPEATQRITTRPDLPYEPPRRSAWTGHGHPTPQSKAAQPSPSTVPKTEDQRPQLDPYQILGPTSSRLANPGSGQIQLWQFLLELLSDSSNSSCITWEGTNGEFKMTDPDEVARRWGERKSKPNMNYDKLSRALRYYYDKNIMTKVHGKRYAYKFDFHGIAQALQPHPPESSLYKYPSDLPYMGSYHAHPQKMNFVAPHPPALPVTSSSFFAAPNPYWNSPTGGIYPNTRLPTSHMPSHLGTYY
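His-tagged ERG Ets domain (1 uM in the protein solution; 300mM KCl, 50mM Tris-HCl, 1mM EDTA, 1mM DTT, pH 7.5) received compound, then a probe mix of 5 nM fluorescein-DNA and 100nM Texas-615-DNA. Fluorescence polarization was read for both dyes.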
TR SRC2 fluor cs: Texas Red fluorescence interference in TRb-SRC2 counter-screen. AID 1479. Potency, µM (top dose mostly 106 µM), inactives show at the highest dose fluorescence change, negative = quenching. TRb/SRC2 Texas Red total fluorescence interference. hit rate 0.29% among 280,000; active = well fitted curve in either direction with a large enough effect; inconclusive = small, poorly fitted or top-dose-only effect; note: % is set by controls: 0 for no effect and ±100 for the full control effect
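Human TRβ ligand-binding domain (0.6 uM) and Texas Red SRC2 peptide (20 nM) in Tris buffer with 1 uM T3 and 5% DMSO were incubated with pinned compound for 5 hr at ambient temperature. Total fluorescence was computed as S + 2P (555/632 nm).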
RGS12 GoLoco inh: RGS12 GoLoco-Gai1 interaction inhibition | Gai1:RGS12 GoLoco peptide FP, rhodamine, 10 min | Potency, µM (series often up to 61.6 µM), without a hit: at the top dose activity, negative = inhibition, usual class: inhibitors | hit rate 0.44% among 230,000 | AID 880; active = well fitted inhibition curve with a large enough effect, not every such curve was filed as active; inactive = no such curve, though single readings can be large or run the other way; note: % is set by controls: 0 for no effect and ±100 for the full control effect; nearly all actives have a fitted effect of over 30% in size
Numbers without * were called inactive; i = inactive; ? = inconclusive; / = not tested or not shown; [ ] = another dose, or the depositor's remark. The entries come from a sample that favours hits as a whole. Potency is the fitted concentration of half-maximal effect.

SMILES | TRb SRC2 PPI | ERG Ets-DNA blk | TR SRC2 fluor cs | RGS12 GoLoco inh
COC(=O)c1ccc(NC(=O)N2CCC(CN3CCc4ccccc4C3)CC2)cc1 | -29.9% | 4.5% | 112µM*[quencher] | /
Nc1nc(-c2ccco2)c(-c2ccco2)s1 | 6.7% | 22.3% | -6.8% | -1.2%
CCCCC(=O)OCC(=O)[C@]1(O)Cc2c(O)c3c(c(O)c2[C@H](OC2CC(NC(=O)C(F)(F)F)C(O)C(C)O2)C1)C(=O)c1c(OC)cccc1C3=O (some centres undefined) | 2.4% | / | ? | 3.4%
CC(C)NC(=O)c1ccccc1NS(=O)(=O)c1ccc(Br)s1 | / | -7.0% | / | /
CC(=O)[C@]1(O)Cc2c(O)c3c(c(O)c2[C@@H](O[C@H]2C[C@H](N)[C@H](O)[C@H](C)O2)C1)C(=O)c1ccccc1C3=O | ? | 3.16µM* | 44.7µM*[fluorescent] | 1.58µM*
CN(C)c1ccc(C(=C2C=CC(=[N+](C)C)C=C2)c2ccc(N(C)C)cc2)cc1 | 100µM* | / | -10.0%[201 µM] | -43.2%
O=C(Nc1ccc(O)cc1)C1CC=CCC1 (centres undefined) | -23.9% | ? | 7.5% | 25.1µM*
O=C1C[C@H]2OCC=C3CN4CC[C@@]5(C(=O)O)[C@H](N1)C2[C@H]3C[C@H]45 (some centres undefined) | / | / | / | 2.8%[14.2 µM]
Cc1ccc(-n2cccc2/C=C2/NC(=O)N(CC(=O)Nc3cccc(C)c3)C2=O)cc1 | 5.9% | -2.3% | -2.4% | 7.94µM*
C[n+]1ccc(/C=C/c2ccc3ccccc3c2)cc1 | -1.5% | / | -5.2% | -29.0%
Cc1cc(C)n2nc(SCC(=O)Nc3ccccc3)nc2n1 | -1.5% | -4.6% | -2.2% | 9.4%
Cn1c(=O)c2[nH]c(-c3ccccc3)c(O)c2n(C)c1=O | -17.7% | -23.1% | -4.3% | -18.5%
O=c1c2ccccc2sn1-c1cc(S(=O)(=O)N2CCOCC2)ccc1N1CCOCC1 | / | / | / | 3.55µM*
NC(=O)/N=C(\N)NC(=O)c1ccccc1 | / | / | / | 7.9%[14.2 µM]
CCc1ccc2occ(CC(=O)Nc3ccc(OC)c(Cl)c3)c2c1 | -16.8%[53 µM] | 2.6% | 0.0891µM*[quencher] | /
CCC(C(N)=O)c1ccccc1 (centres undefined) | 0.0% | / | -0.2% | 2.2%
O=c1c2ccccc2c(C=Nc2ccc(S(=O)(=O)N3CCCCC3)cc2)c(O)n1-c1ccc(Cl)cn1 | -11.6%[53 µM] | / | 35.5µM*[quencher] | -10.8%
O=C(Cl)c1cccc(C(=O)Cl)c1 | -5.0%[201 µM] | / | -3.5%[201 µM] | /
COCC(=O)N1CCc2nc(-c3ccc(OC)cc3C)c3c(c2C1)CO[C@@H](c1ccccc1)C3 | 7.8%[11.2 µM] | / | -19.4%[11.2 µM] | 14.6%[14.2 µM]
O=S(=O)(O)c1ccc2c(c1)-c1nc-2nc2[nH]c(nc3nc(nc4[nH]c(n1)c1ccc(S(=O)(=O)O)cc41)-c1ccc(S(=O)(=O)O)cc1-3)c1ccc(S(=O)(=O)O)cc21 | ? | / | 2.24µM*[quencher] | /
O=c1[nH][nH]c(C(F)(F)F)c1C=Nc1ccccc1 | -3.9% | 1.0% | -1.7% | -2.8%
COc1ccc(C2=Nn3c(nnc3-c3ccc(OC)cc3OC)SC2)cc1 | -5.2% | / | -1.3% | /
O=C(O)C1Nc2c(O)cc(Cl)c([N+](=O)[O-])c2C2C=CCC12 (centres undefined) | ? | 9.2% | 12.6µM*[quencher] | 10µM*
Cc1ccc(CSCC(=O)N/N=C/c2ccc(OCC(=O)Nc3ccc(C)cc3)cc2)cc1 | 27.5% | 6.6% | -14.7% | 76.2%
CCCCc1cc(=O)oc2cc(C)c3c(C(C)(C)C)coc3c12 | -4.8% | 4.8% | 100µM*[quencher] | /
SMILES | TRb SRC2 PPI | ERG Ets-DNA blk | TR SRC2 fluor cs | RGS12 GoLoco inh
CC(C)(C)CC(C)(C)c1cc(O)c(O)c(CN2CCCCC2)c1 | / | / | / | -28.5%[14.2 µM]
Cn1c(=O)c2[nH]c(-c3ccccc3Cl)c(O)c2n(C)c1=O | -3.0% | 5.7% | -0.1% | 2µM*
N[C@@H]1[C@@H](O)[C@H](O)[C@@H](CO)O[C@H]1O | 0.0%[201 µM] | / | -1.2%[201 µM] | /
COc1ccc(C(=O)Nc2ccc(N3CCOCC3)cc2)cc1OC | -4.3% | -2.1% | 0.2% | -3.2%
O=C(O)c1ccc(C(=O)O)c(C(=O)O)c1 | -0.8%[201 µM] | / | -5.6%[201 µM] | /
CC(C)C[C@H](NC(=O)[C@@H]1CCCN1C(=O)[C@H](Cc1ccccc1)NC(=O)[C@H](C)NC(=O)[C@H](CCC(=O)O)NC(=O)[C@H](C)NC(=O)[C@H](CO)NC(=O)[C@H](CCC(=O)O)NC(=O)[C@H](CC(=O)O)NC(=O)[C@H](CCC(=O)O)NC(=O)[C@H](C)NC(=O)CNC(=O)[C@H](CC(N)=O)NC(=O)[C@@H]1CCCN1C(=O)[C@H](Cc1ccc(O)cc1)NC(=O)[C@@H](NC(=O)[C@H](CCCCN)NC(=O)[C@@H](NC(=O)[C@@H]1CCCN1C(=O)[C@@H](N)CCCNC(=N)N)C(C)C)C(C)C)C(=O)N[C@@H](CCC(=O)O)C(=O)N[C@@H](Cc1ccccc1)C(=O)O | 1.4% | / | -4.0% | /
O=C(NCC(c1cccnc1)N1CCc2ccccc21)c1ccc(F)cc1 (centres undefined) | ? | 2.4% | 0.0794µM*[quencher] | /
COc1cccc2c1C(=O)c1c(O)c3c(c(O)c1C2=O)C[C@@](O)(C(=O)CO)C[C@@H]3O[C@H]1C[C@H](N)[C@@H](O)[C@H](C)O1 | / | i | / | /
Cc1ccccc1NS(=O)(=O)c1ccc(Br)s1 | -39.5%[53 µM] | 1.6% | 112µM*[quencher] | /
C=CC1=C2C=C(C3CC3)N(Cc3ccccc3)C=C2C(=O)C(C)(OC(=O)c2ccco2)C1=O (centres undefined) | 2.3%[11.2 µM] | / | 0.3%[11.2 µM] | 11.1%[14.2 µM]
O=C(O)/C=C\C(=O)Nc1ncn[nH]1 | / | / | / | 3.1%[14.2 µM]
O=C(COc1ccccc1)NC(=S)Nc1cccc([N+](=O)[O-])c1 | ? | -0.5% | 0.891µM*[quencher] | -3.5%
Nc1cc(C(=O)O)c(O)c(S(=O)(=O)O)c1 | -5.2% | / | -1.5% | -7.3%
CC(=O)OC(C(=O)c1ccccc1)c1ccccc1 (centres undefined) | -1.4% | / | -0.8% | 15.8µM*
Cc1ccc2c(CC(=O)N(Cc3ccc(Cl)cc3)Cc3ccco3)coc2c1 | -16.7%[53 µM] | 4.4% | 1.12µM*[quencher] | /
Cc1nc(N=Nc2cc([N+](=O)[O-])ccc2Cl)c(COP(=O)(O)O)c(C=O)c1O | 4.7% | / | ? | /
CCn1c(/C=C/Nc2ccccc2)[n+](CC)c2cc(Cl)c(Cl)cc21 | -4.0% | 5.3% | -2.3% | 1.58µM*
CN(C)c1ccc(C(=C2C=CC(=[N+](C)C)C=C2)c2c(O)c(S(=O)(=O)[O-])cc3cc(S(=O)(=O)O)ccc23)cc1 | 9.3% | / | ? | /
COc1cc(OC)c(-c2c3cc(O)c(=O)cc-3oc3cc(O)c(O)cc23)cc1OC | ? | -158.4% | 39.8µM*[fluorescent] | i
C[N+]12CCCCC1[C@@H](CO)CCC2 (some centres undefined) | -2.1% | -3.6% | -2.4% | 4.47µM*
COc1ccc(NC(=O)c2cn3c4c(ccc(Cl)c4c2=O)OC(C)C3)cc1OC (centres undefined) | -18.1% | 7.4% | 25.1µM*[quencher] | /
COc1ccc(CCn2c(O)cc3nn(-c4nc5ccccc5s4)c(=O)c-3c2C)cc1 | ? | -0.9% | 22.4µM*[quencher] | 62.4%
CSCC[C@H](N)C(=O)N[C@@H](CO)C(=O)N[C@@H](CCCN=C(N)N)C(=O)N1CCC[C@H]1C(=O)N[C@@H](C)C(=O)N[C@@H](CS)C(=O)N1CCC[C@H]1C(=O)N[C@@H](CC(N)=O)C(=O)N[C@@H](CC(=O)O)C(=O)N[C@@H](CCCCN)C(=O)N[C@@H](Cc1ccc(O)cc1)C(=O)N[C@@H](CCC(=O)O)C(=O)O | 1.8% | / | -0.6% | /
Cc1ccc(CNCc2ccccc2Cl)s1 | 1.7% | 0.1% | -2.5% | /
